Inconclusive results are not listed. Activity calls are given as the source filed them. The call rests on the fitted dose curve; in most records, active means well fitted curve in the direction sought with a large enough effect; inconclusive means small, poorly fitted or top-dose-only effect, or another doubt; inactive means no such curve, though single readings can be large; an effect the other way counts as inactive or inconclusive.

Experiment [1] can be described thus: Cell Viability - LYMP2-008 (AID 980). Further: nearly all actives have a fitted effect of over 60% in size. Further: potency means the concentration at half of the fitted maximal effect. As to conditions: LYMP2-008 lymphoblastoid cell viability, qHTS; series mostly up to 92.2 µM. In a few lines: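 Measured: ATP-dependent luminescence, proportional to viable cell number, in human lymphoblastoid cells treated 24 hr with compound in complete culture medium. Values are AC50s from Hill-equation modelling of qHTS titrations.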
Background: Quantitative high-throughput screening tests each substance at several concentrations.

Experiment [2] can be described thus: Cell Viability - LYMP2-010 (AID 981).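 Further: cells exposed to compound for 24 hours at 37 °C; nearly all actives have a fitted effect of over 55% in size.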 Further: potency means the concentration at half of the fitted maximal effect. As to conditions: LYMP2-010 lymphoblastoid cell viability, qHTS; series mostly up to 92.2 µM. Put shortly:
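This 24 hr viability screen uses LYMP2-010 lymphoblastoid cells, quantifies ATP via luciferase luminescence, and derives AC50 from Hill fits of qHTS concentration-response data.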

The nature of experiment [3]: Cell Viability - LYMP2-014 (AID 983).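 Further: cells exposed to compound for 24 h at 37 °C; nearly all actives have a fitted effect of over 50% in size.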 Further: potency means the concentration at half of the fitted maximal effect. The note with it: LYMP2-014 lymphoblastoid cells, viability qHTS; series mostly up to 92.2 µM. In a few lines:
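Quantitative HTS in lymphoblastoid cells: 24 hr compound exposure, then CellTiter-Glo ATP luminescence. Positive control was tetraoctylammonium bromide, 6.4pM to 92 uM.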

Experiment [4] can be described thus: Cell Viability - LYMP2-016 (AID 984).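 Further: cells exposed to compound for 24 hours at 37 °C; nearly all actives have a fitted effect of over 55% in size.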 Further: potency means the concentration at half of the fitted maximal effect. As to conditions: LYMP2-016 lymphoblastoid cell viability, qHTS; series mostly up to 92.2 µM. Put shortly: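 qHTS, 1536-well: 2500 LYMP2-016 cells/well, 5 hr 37 C, compound added, 24 hr 37 C, CellTiter-Glo 30 min RT, luminescence. Tetraoctylammonium bromide positive control. AC50 via Hill fit.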
The nature of experiment [5]: Cell Viability - LYMP2-018 (AID 985). Further: nearly all actives have a fitted effect of over 50% in size. Further: potency means the concentration at half of the fitted maximal effect. The note with it: LYMP2-018 lymphoblastoid cells, viability (qHTS); series mostly up to 92.2 µM. Put shortly:
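In this qHTS viability assay, cells are treated for 24 hr and cellular ATP is quantified by luciferase-based luminescence, with tetraoctylammonium bromide as positive control.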

Experiment [6] is described as follows: Cell Viability - LYMP2-020 (AID 986).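 Further: cells exposed to compound for 24 h at 37 °C; nearly all actives have a fitted effect of over 55% in size.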 Further: potency means the concentration at half of the fitted maximal effect. As to conditions: series mostly up to 92.2 µM. Put shortly:
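Cells at 2500 per well receive a 24 hr compound exposure at 37 C. Viability is measured as ATP-dependent luciferase luminescence, with AC50 modeled from qHTS concentration-response curves.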

Experiment [7] in a line: Cell Viability - LYMP2-022 (AID 987). Further: nearly all actives have a fitted effect of over 55% in size. Further: potency means the concentration at half of the fitted maximal effect. The note with it: LYMP2-022 lymphoblastoid cell viability; series mostly up to 92.2 µM. In a few lines:
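In this qHTS cytotoxicity screen, compound titrations were incubated 24 hr at 37 C with human lymphoblastoid cells in complete medium. Luciferase-based ATP luminescence provided the viability signal.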

Experiment [8] in a line: Cell Viability - LYMP2-024 (AID 988). Further: nearly all actives have a fitted effect of over 60% in size. Further: potency means the concentration at half of the fitted maximal effect. As to conditions: LYMP2-024 lymphoblastoid cell viability; series mostly up to 92.2 µM. Put shortly: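 Cells at 2500 per well received compound for 24 hr after a 5 hr settling period. Viability was scored by CellTiter-Glo luminescence, with AC50 from Hill fits.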
Experiment [9] can be described thus: Cell Viability - LYMP2-026 (AID 989).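 Further: cells exposed to compound for 24 h at 37 °C; nearly all actives have a fitted effect of over 50% in size.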 Further: potency means the concentration at half of the fitted maximal effect. The note with it: LYMP2-026 lymphoblastoid cell viability, qHTS; series mostly up to 92.2 µM. Put shortly: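 Acute toxicity screen in complete culture medium, with 24 hr compound exposure at 37 C. Viability read as cellular ATP via luciferase reaction, with tetraoctylammonium bromide (6.4pM to 92 uM) as positive control.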

For experiment [10], the target named is Alpha-galactosidase A (Homo sapiens) (UniProt P06280). The experiment is described as follows: Counterscreen for Glucocerebrosidase Inhibitors: qHTS Assay for Human alpha-Galactosidase at pH 4.5 (AID 992). The note with it: purified enzyme, fluorogenic substrate; series mostly up to 76.9 µM. Put shortly:
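Fluorogenic 1536-well qHTS at pH 4.5 (citrate, Tween-20): 2 nM enzyme, 80 uM 4-MU-alpha-galactoside, 20 min room temperature, NaOH/glycine stop. Titration 0.7 nM to 77 uM, data normalized to no-enzyme and full-activity controls, Hill-fitted AC50.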

Chain of Alpha-galactosidase A (Homo sapiens) (P06280 whole entry, looked up): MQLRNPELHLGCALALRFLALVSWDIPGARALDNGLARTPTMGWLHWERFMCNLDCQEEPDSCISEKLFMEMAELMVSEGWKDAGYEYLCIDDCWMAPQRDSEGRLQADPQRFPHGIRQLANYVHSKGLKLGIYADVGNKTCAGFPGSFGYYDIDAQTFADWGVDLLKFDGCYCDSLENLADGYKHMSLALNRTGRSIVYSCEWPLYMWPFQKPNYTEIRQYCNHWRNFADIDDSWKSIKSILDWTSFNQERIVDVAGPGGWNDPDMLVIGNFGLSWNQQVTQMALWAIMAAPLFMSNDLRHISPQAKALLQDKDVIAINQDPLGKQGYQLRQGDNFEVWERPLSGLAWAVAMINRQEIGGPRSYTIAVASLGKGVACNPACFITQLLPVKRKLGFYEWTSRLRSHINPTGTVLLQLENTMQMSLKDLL

For the compound `OCc1c[nH]c2ccccc12`, the Potency entry in experiment [1], in experiment [2], in [3], in [4], in [5] and in [6] was “inactive” throughout. Also, the Potency entry in experiment [7], in experiment [8] and in [9] was “inactive” each time.

`Cc1ccc(O)cc1`: the Potency result in [1], in experiment [2], in [3], in experiment [4], in experiment [5] and in experiment [6] was “inactive” throughout. The Potency entry in experiment [7], in experiment [8] and in experiment [9] was “inactive” each time.

Regarding `O=C(NO)c1ccccc1`, the Potency result in experiment [1], in experiment [2], in experiment [3], in experiment [4], in [5] and in [6] was “inactive” in each case. Moreover, the Potency result in experiment [7], in [8] and in [9] was “inactive” each time.

Regarding `CC(C)(C)c1ccc(O)c(O)c1`, the Potency is 50.1 µM (active) in experiment [1]; 31.6 µM (active) in experiment [2]; 50.1 µM (active) in experiment [4]; 50.1 µM (active) in experiment [6]; 39.8 µM (active) in [7]; 25.1 µM (active) in experiment [8].

On to `CN(C)c1cc2c(Nc3ccc4c(cnn4Cc4ccccc4)c3)ncnc2cn1`, for which the result in experiment [10] was inactive.

On to `NC(N)=NCCCCN=C(N)N`, for which the call in experiment [10] was inactive.

For the compound `Nc1ccc(O)cc1`, the Potency was 39.8 µM (active) in experiment [1]; 25.1 µM (active) in [2]; 39.8 µM (active) in [3]; 50.1 µM (active) in experiment [4]; 39.8 µM (active) in experiment [5]; 31.6 µM (active) in experiment [6]. The values for the Potency in experiment [7], in [8] and in experiment [9] were 25.1 µM (active), 25.1 µM (active) and 50.1 µM (active), respectively.

As for `O=C1NC(c2cccc([N+](=O)[O-])c2)=CCN1c1ccccc1O`, the compound was called inactive in experiment [10].

In the case of `O=C(Oc1ccccc1)c1ccccc1O`, the Potency result in experiment [1], in experiment [2], in [3], in experiment [4], in [5] and in [6] was “inactive” in each case. Moreover, the Potency result in experiment [7], in experiment [8] and in [9] was “inactive” in each case.

`O=[N+]([O-])c1ccc(-c2nc(-c3ccc(F)cc3)c(-c3ccncc3)[nH]2)cc1`: the compound was called inactive in experiment [10].

With `Brc1ccccc1-c1ccccc1`, the Potency entry in experiment [1], in experiment [2], in experiment [3], in experiment [4], in experiment [5] and in [6] was “inactive” throughout. In addition, the Potency entry in experiment [7], in experiment [8] and in experiment [9] was “inactive” each time.

As to `Nc1c2ccccc2nc2ccccc12`, the Potency in experiment [1] is 12.6 µM (active); in experiment [2], 12.6 µM (active); in experiment [3], 10 µM (active); in [4], 10 µM (active); in [5] it was 12.6 µM (active); in experiment [6], 10 µM (active). Moreover, the figures for the Potency in experiment [7], in experiment [8] and in experiment [9] were 12.6 µM (active), 12.6 µM (active) and 15.8 µM (active), respectively.

As for `COc1ccccc1N1CCN(CCN2C(=O)CC3(CCCC3)CC2=O)CC1`, the call in experiment [10] was inactive.

Regarding `CC(C)C(C)(C)C(C)(C)C(C)(C)S`, the Potency entry in experiment [1], in experiment [2], in experiment [3], in experiment [4], in experiment [5] and in experiment [6] was “inactive” throughout. Also, the Potency entry in [7], in experiment [8] and in experiment [9] was “inactive” in each case.

For the compound `CC(=O)OC/C=C(C)/C=C/C=C(C)/C=C/C1=C(C)CCCC1(C)C`, the Potency in experiment [2] is 50.1 µM (active); in experiment [7], 50.1 µM (active); in experiment [8] it was 39.8 µM (active).

In the case of `O=C(c1ccccc1)c1ccccc1`, the Potency result in experiment [1], in experiment [2], in experiment [3], in experiment [4], in experiment [5] and in experiment [6] was “inactive” throughout. In addition, the Potency result in [7], in experiment [8] and in [9] was “inactive” throughout.

For the compound `Brc1ccc([C@H]2CN3CCSC3=N2)cc1`, the call in experiment [10] was inactive.

Turning to `CCCCC(CC)COC(=O)c1ccccc1C(=O)O` (configuration not stated), the Potency entry in [1], in experiment [2], in [3], in experiment [4], in [5] and in [6] was “inactive” throughout. Further, the Potency result in experiment [7], in experiment [8] and in experiment [9] was “inactive” throughout.

Turning to `Oc1ccccc1`, the Potency result in experiment [1], in experiment [2], in [3], in experiment [4], in experiment [5] and in [6] was “inactive” throughout. Further, the Potency result in experiment [7], in [8] and in [9] was “inactive” in each case.

As for `C[N+](C)(C)CCO`, the result in experiment [10] was inactive.

Consider `Cc1cc(C(C)(C)C)c(O)c(C(C)(C)C)c1`, for which the Potency result in [1], in experiment [2], in [3], in [4], in [5] and in experiment [6] was “inactive” each time. The Potency entry in experiment [7], in [8] and in experiment [9] was “inactive” each time.

As to `Cn1cnc2c(NCc3ccccc3)nc(NCCO)nc21`, in experiment [10], the outcome was inactive.

Regarding `CC(C)(c1ccc(O)cc1)c1ccc(O)cc1`, the Potency entry in [1], in experiment [2], in [3], in experiment [4], in experiment [5] and in experiment [6] was “inactive” in each case. Further, the Potency result in experiment [7], in experiment [8] and in experiment [9] was “inactive” in each case.

For the compound `C1=CC2C3C=CC(C3)C2C1` (configuration not stated), the Potency entry in experiment [1], in experiment [2], in experiment [3], in [4], in experiment [5] and in experiment [6] was “inactive” each time. Besides, the Potency entry in experiment [7], in experiment [8] and in [9] was “inactive” in each case.

`COc1cc(C=O)ccc1O`: the Potency result in experiment [1], in experiment [2], in [3], in [4], in experiment [5] and in experiment [6] was “inactive” in each case. Also, the Potency result in experiment [7], in experiment [8] and in experiment [9] was “inactive” in each case.

Consider `CCCC(=O)c1cc(O)c(O)cc1O`, for which the Potency entry in [1], in experiment [3], in experiment [4], in experiment [5], in [6] and in experiment [7] was “inactive” in each case. Besides, the Potency result in experiment [9] was “inactive”.

As to `CC(C)N(CCC(=O)c1ccc2ccccc2c1)Cc1ccccc1`, in [10], the call was inactive.

In the case of `Nc1cccc2c(N)cccc12`, the Potency entry in [1], in experiment [2], in experiment [3], in experiment [4], in [5] and in experiment [6] was “inactive” each time. Also, the Potency result in experiment [7], in experiment [8] and in experiment [9] was “inactive” throughout.

Turning to `CCCCCCCCCCCCCCCC[n+]1ccccc1`, the Potency in [1] was 15.8 µM (active); in [2], 15.8 µM (active); in experiment [3] it was 12.6 µM (active); in experiment [4], 15.8 µM (active); in [5], 12.6 µM (active); in [6], 15.8 µM (active). Besides, the Potency in [7] was 12.6 µM (active); in experiment [8] it was 15.8 µM (active); in [9], 15.8 µM (active).

Take `c1ccc2occc2c1`: the Potency result in experiment [1], in [2], in experiment [3], in [4], in experiment [5] and in experiment [6] was “inactive” in each case. In addition, the Potency entry in experiment [7], in experiment [8] and in experiment [9] was “inactive” in each case.

(Values after PubChem BioAssay (NCATS).)
